# Data from PubChem BioAssay (NCI).
# The panel holds about 83,000 compounds, 20% with a hit somewhere; the sample as a whole holds those more often.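 In brief: 96-well plates, 48 h treatment, single concentration, percent growth endpoint.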 Unmarked numbers belong to inactive results. Calls of active or inactive are those of the source. The calls were made as follows: active = growth percent below 10; inactive = the rest.
# How the values were obtained:
# Test in all cases: NCI-60 one-dose screen, 48 h (100 = growth as untreated, 0 = no growth, -100 = all killed)
# Conditions in all cases: 10 µM
# [1] = tested on: 786-0 renal
# [2] = tested on: MALME-3M melanoma
# [3] = tested on: MDA-MB-231 breast
# [4] = tested on: SF-268 CNS
# [5] = tested on: SF-295 CNS
# [6] = tested on: UACC-257 melanoma
# [7] = tested on: SK-MEL-28 melanoma
# [8] = tested on: EKVX NSCLC
# [9] = tested on: UO-31 renal
# [10] = tested on: TK-10 renal
# [11] = tested on: ACHN renal
# [12] = tested on: CAKI-1 renal
# [13] = tested on: A498 renal
# [14] = tested on: OVCAR-8 ovarian
# [15] = tested on: OVCAR-5 ovarian
# [16] = tested on: OVCAR-3 ovarian
# [17] = tested on: HS 578T breast
# [18] = tested on: BT-549 breast
# [19] = tested on: MDA-MB-435 melanoma
# [20] = tested on: SW-620 colon
SMILES,growth [1],growth [2],growth [3],growth [4],growth [5],growth [6],growth [7],growth [8],growth [9],growth [10],growth [11],growth [12],growth [13],growth [14],growth [15],growth [16],growth [17],growth [18],growth [19],growth [20]
COc1cc2oc(-c3cccc(C(=O)Nc4ccc(Cl)cc4)c3)cc(=O)c2c(OCCN)c1OC,-80.9% (active),-67.9% (active),-86.7% (active),-76.8% (active),-81.4% (active),-85.2% (active),-88.1% (active),-84.6% (active),-81.1% (active),-91.2% (active),-92.5% (active),-85% (active),-93.9% (active),-85.5% (active),-87.4% (active),-87.8% (active),-68.1% (active),-88.2% (active),-76.9% (active),-79.4% (active)
COc1ccc(C2OC[C@@]3(C)C4CC[C@]5(C)C(CC=C6C7CC(C)(C)CC[C@]7(C(=O)O)CC[C@]65C)[C@@]4(C)C[C@@H](O)[C@@H]3O2)cc1 (stereo not given in full),94.8%,99.3%,110%,88.8%,94.3%,96.3%,103%,52.9%,57.9%,76%,56.8%,73.5%,102%,73.2%,108%,74.1%,85.3%,82.4%,97%,69.9%
CC1[C@H]2[C@H](C[C@H]3[C@@H]4CC=C5c6sc(Nc7cccc(Cl)n7)nc6CC[C@]5(C)[C@H]4CC[C@@]32C)O[C@]12CC[C@@H](C)CO2 (stereo not given in full),105%,117%,82.4%,86.9%,109%,82%,100%,83.8%,85.4%,171%,96.4%,84.8%,92.6%,74.2%,113%,93.7%,106%,83.5%,75.8%,104%
Cn1cc(-c2cc(N)n3nc(-c4cn(C)c5ccccc45)cc3n2)c2cc(F)ccc21,-89.4% (active),-78.5% (active),-56% (active),-63.1% (active),-72.6% (active),-86.4% (active),-80.4% (active),-50.1% (active),-82.4% (active),-58.6% (active),-89.4% (active),-80.9% (active),-68.9% (active),-94.9% (active),-52.6% (active),-75% (active),-24.1% (active),-69.9% (active),-81.1% (active),-54.4% (active)
C#CCOc1cc(N(CC)CC)ccc1C(C(=O)NC(C)(C)C)N(C(=O)C1CCc2cc(F)ccc2O1)c1ccc(F)cc1F (stereo not given),53.9%,62.1%,55.4%,50.6%,33.2%,29.6%,62.8%,47.6%,27.7%,61.3%,24.7%,29.8%,68.9%,43.9%,64%,33.4%,70.6%,31.1%,40.6%,53.7%
Fc1ccc(/C=C/c2nc3ccccc3n3c(-c4ccc(Cl)cc4)nnc23)cc1,73.4%,7.93% (active),70%,78%,128%,96.7%,89.1%,74.6%,53.3%,112%,47.5%,62.3%,111%,72.6%,96.3%,76.9%,80.5%,79.3%,78.4%,44.3%
C#C[C@]1(O)CC[C@H]2[C@@H]3CC=C4c5sc(Nc6ccc(C(F)(F)F)cn6)nc5CC[C@]4(C)[C@H]3CC[C@@]21C,-72.4% (active),-13.1% (active),-34.2% (active),23.2%,-68.8% (active),-3.66% (active),-16.5% (active),-3.2% (active),-23.8% (active),12.9%,0.62% (active),0.3% (active),-15.8% (active),-8.07% (active),9.25% (active),-35.8% (active),-6.11% (active),-50% (active),1.17% (active),-32.8% (active)
COc1ccc(OC)c(-n2cc(C#N)c(N)c2C(=O)c2ccc(Cl)cc2Cl)c1,63.4%,50.3%,64.2%,56.2%,28.4%,63.6%,59%,42.7%,56.7%,78.8%,53.3%,36.9%,28.3%,68.8%,74.4%,23.5%,38.6%,48.3%,-37.1% (active),26.8%
CCOc1ccc(/C=N/NC(=O)Cn2nc(Cc3ccc(OC)cc3)c3onc(C)c3c2=O)cc1,-40.3% (active),-14.5% (active),20.7%,19%,20.4%,62.1%,11.5%,33.8%,2.46% (active),50.2%,13.1%,5.68% (active),48.2%,16.9%,44.9%,13.7%,1.74% (active),23.7%,50.5%,23%
COC(=O)CNC(=O)COc1c(OC)c(OC)cc2oc(-c3cccc(C(=O)Nc4ccc(Cl)cc4)c3)cc(=O)c12,-24.3% (active),-26.1% (active),-1.24% (active),21.9%,21.4%,58.7%,20.5%,64.1%,66.5%,130%,47.2%,55.8%,119%,-69% (active),90.7%,55.6%,-3.95% (active),1.95% (active),28.5%,51.4%
O=C(CN1CCN(c2ncnc3c2cnn3-c2ccccc2)CC1)Nc1ccc(Br)cc1,-61.7% (active),-54.4% (active),66.7%,58.8%,83%,58.7%,72%,46.9%,-77% (active),121%,-88.1% (active),-57% (active),90.9%,64.7%,78.2%,60.6%,70.7%,50%,53.2%,78.1%
Nc1nnc(-c2c[nH]c3ncc(Br)cc23)c(-c2c[nH]c3ccc(Br)cc23)n1,36.2%,56.1%,65%,46%,44.7%,71%,45.6%,46.2%,32.6%,67.8%,37.3%,28.1%,-13% (active),34%,62.1%,4.38% (active),24.7%,6.94% (active),22.4%,20.2%
COc1ccc(Cn2cc(C#N)c(N)c2C(C)=O)c(OC)c1,102%,108%,101%,103%,109%,109%,109%,98.6%,96.4%,113%,101%,102%,97.8%,104%,112%,105%,111%,107%,108%,106%
Cn1cc(-c2cc3nc(-c4c[nH]c5ccccc45)cc(N)n3n2)c2cc(Cl)ccc21,-85.7% (active),-90.8% (active),-69.4% (active),-44.6% (active),-90.9% (active),-90.4% (active),-99.4% (active),-90% (active),-97.7% (active),-91.8% (active),-100% (active),-98.7% (active),-82.9% (active),-86.1% (active),-86.4% (active),-80% (active),-22.2% (active),-90.4% (active),-93.1% (active),-61% (active)
COc1ccccc1-n1cc(C#N)c(N)c1C(=O)c1ccc(Cl)cc1Cl,52.8%,37.6%,46.4%,47.3%,19.9%,52.7%,57.5%,29.6%,42.4%,55.8%,48.3%,33.8%,-0.709% (active),34.7%,49.9%,17.8%,-2.89% (active),31.4%,-38.3% (active),25%
